According to ChEMBL document CHEMBL3988442, “University of Dundee, Small-Polar-MMV Screening Library” (2021):
Hit rate of the full screen: of about 48,000 compounds, about 13,000 (27%) showed an effect of 50% or more. The list shows a part of the results.

Tested on: Wolbachia pipientis
Test: Anti-Wolbachia Cell-Based Screen
Assay type: functional
Parameters: scale not given: in the data most compounds retested in dose-response had high values
Settings: 5 µM

Structure (SMILES)	Percent Effect
Nc1ncnc2nc(C3CCN(C(=O)Cc4ccccc4)C3)ccc12 (configuration not stated)	78.69%
CC(Oc1cc(Cl)cc(Cl)c1)C(=O)NCCOCC(N)=O (configuration not stated)	92.53%
Cc1csc(N(C)C(=O)C2CC(=O)N(c3ccccc3Cl)C2)n1 (configuration not stated)	9.936%
CC(C)c1cnc(CNc2c(F)cccc2-n2cccn2)o1	11.31%
Cc1ccccc1NS(=O)(=O)c1cc2c(c(C(=O)O)c1)OCCO2	-5.791%
O=C(N1CCOCC1)N1CCC(Nc2ccncn2)CC1	6.366%
Cc1ccc(C(=O)N2CCN(Cc3ccsc3)CC2)n1C	-3.003%
O=C(O)[C@@H]1CN(C2CCCC2)C[C@H]1C1CC1	-8.244%
Cc1cc(N2CCC(NS(C)(=O)=O)CC2)nc(C(C)C)n1	66.62%
c1cnn(-c2ccc(CN3CCOC(Cn4cncn4)C3)cc2)c1 (configuration not stated)	-5.555%
Cn1cc(C(=O)Nc2cccc(CCN3CCCC3)c2)ccc1=O	-2.076%
CCN1CCN(c2nc(C(C)C)nc3c(C)nn(CC)c23)CC1	-2.933%
Cc1ccc(CN2CCc3c(C(=O)N(C)C)n[nH]c3C2)o1	-11.98%
CN(C)CCn1ccnc1C1CCCN(C(=O)CCc2cccnc2)C1 (configuration not stated)	-16.88%
NC(=O)N1CCc2ncc(CNC(=O)CC3CC3)n2CC1	111.4%
CCn1c(NCc2ccco2)nc2c(C)nn(C)c2c1=O	25.01%
Cc1cc(C(=O)N2CCC(Nc3cccnn3)CC2)no1	29.64%
O=C(NC1CCCCC1)N1C[C@H]2CN(c3cnccn3)C[C@@]2(C(=O)O)C1	-17.1%
Cc1cccc(CNC(CN2CCN(C)CC2)c2ccccc2)c1 (configuration not stated)	16.68%
O=C(Nc1ccccc1)C1CN(Cc2nccs2)CC12CCOCC2 (configuration not stated)	-7.197%
O=C(c1ccc(F)cc1F)N1C[C@H]2CC[C@@H]1CN(Cc1ccccc1)C2	-4.594%
COCc1cc(N2C[C@@H](C)[C@](O)(C3CC3)C2)ncn1	-1.024%
COc1ccc(S(N)(=O)=O)cc1C(=O)N(C)Cc1cc(C)on1	5.855%
Cc1cc(CNCC2(O)CCCN(CCCc3ccccc3)C2=O)n[nH]1 (configuration not stated)	11%
Cc1nnn2c1COCC(CNCc1nccs1)C2.O=C(O)C(F)(F)F (configuration not stated)	-0.1911%
CC(C)OCCS(=O)(=O)N1CCCC1c1cccc(N(C)C)c1 (configuration not stated)	4.069%

Structure (SMILES)	Percent Effect
COCCN1CCC2(CC1)CN(C(=O)C1CC1)c1ccc(F)cc12.O=C(O)C(F)(F)F	-7.452%
CC(C)C(C)(O)CNc1cccc(F)c1C#N (configuration not stated)	29.17%
CCS(=O)(=O)N1CCCC(n2nnn(-c3ccccc3)c2=O)C1 (configuration not stated)	133%
CC(C)=CCN1C[C@H]2CC[C@@H]1CN(CCC(=O)NCc1ccco1)C2	-7.993%
CCc1ccc(CN2C[C@@H](C(=O)O)[C@H](c3ccccc3OC)C2)o1	-18.6%
Cc1cc(CN2CCN(C(=O)Nc3cccnc3)CC2)on1	-15.13%
COc1coc(CN2CCCC(CCc3ccccc3F)C2)cc1=O (configuration not stated)	19.37%
CCCNC(=O)NC(=O)CN(CC(C)O)c1ccccc1 (configuration not stated)	5.048%
Cc1nc(CNCC2CCCN(C(=O)OC(C)(C)C)C2)cs1 (configuration not stated)	4.206%
CCC(=O)N1CC[C@H]2[C@H](C[C@@H](Cn3cccn3)N2c2nccs2)C1.O=C(O)C(F)(F)F.O=C(O)C(F)(F)F	119.1%
CC(O)CN(Cc1cccc(C(=O)N(C)C)c1)c1ccccc1 (configuration not stated)	9.156%
O=C1OCCCN1Cc1nc(-c2ccncc2)no1	8.814%
Cc1cc(CNc2ccc(C(=O)N3CCc4ccccc43)cn2)on1	23.63%
Cc1cc(CN2CCc3c(CNc4ncccn4)cncc3C2)oc1C.Cl.Cl	20.89%
CCCN(C(=O)CNC1CCc2ncnn2C1)C1=CCCCC1 (configuration not stated)	7.464%
Cn1nc(CN2CCOCC2)c2c1CN(C(=O)c1ccc[nH]1)C2	-8.763%
Cc1ccc2c(ccn2CCC(=O)N2CCC(C(N)=O)CC2)c1	23.62%
CCN1CCN(c2ccc(F)cc2C(C)NCc2ccnn2C)CC1 (configuration not stated)	-1.019%
Nc1nccnc1C(=O)N1CC(OCc2cccc3ccccc23)C1	-5.576%
Cc1ccccc1-n1cnnc1SCC1CCCCO1 (configuration not stated)	0.1895%
Cc1cc(CN(C)CC2(O)CCCN(CCC3CCCCC3)C2=O)no1 (configuration not stated)	-6.768%
Cc1ncc2c(n1)CN(C(C(N)=O)c1ccccc1)CC2 (configuration not stated)	4.006%
c1cnn(CCN2CCOC(Cn3cncn3)C2)c1 (configuration not stated)	-9.191%
Cc1nccn1CCC1CCN(c2ccncn2)CC1	-24.71%
O=C(NCCNc1ncccn1)C1CCN(C(=O)NC2CC2)CC1	95.19%
CC(O)CN1CCN(Cc2coc(-c3ccccc3Cl)n2)CC1 (configuration not stated)	6.495%

Structure (SMILES)	Percent Effect
O=S(=O)(CCN1CCCCC1Cn1cncn1)c1ccccc1 (configuration not stated)	104.1%
CN(C)C(CNC(=O)NCc1ccco1)c1cccs1 (configuration not stated)	6.587%
CC(=O)N1CCC(c2nccnc2-c2ccc(C(=O)O)cc2)CC1	96%
CC[C@@]1(O)CCN(C(=O)CCSCc2ccc(F)cc2)C[C@H]1O	8.229%
C[C@H](NC(=O)C1(N(C)Cc2ccccc2)Cc2ccccc2C1)C(N)=O	-2.365%
CS(=O)(=O)N1CCc2[nH]cnc2C12CCN(C(=O)c1ccc[nH]1)CC2	5.069%
O=C(c1cocn1)N1CCC2(CC1)CC(OCC1CC1)CO2 (configuration not stated)	7.124%
CN(C)C(=O)CN1CCC2(COCc3cnc(-c4ccccc4)nc32)C1 (configuration not stated)	100.5%
CCN(CC)Cc1ccc(C(=O)NC2CCc3cc(Cl)ccc32)o1 (configuration not stated)	1.872%
COc1ccc2nc(CNC(=O)c3cc(C(C)C)on3)[nH]c2c1	-7.42%
Cn1nc2c(cc1=O)CN(Cc1nnc(C3CC3)o1)CC2	7.472%
O=C(CSc1ccc2c(c1)OCCO2)NS(=O)(=O)c1cccs1	5.144%
CN(C)CC1CN(Cc2c(Cl)ccc3cccnc23)CCO1 (configuration not stated)	-12.27%
CC(C)(NCC(=O)NC(=O)NC1CC1)c1ccc2c(c1)OCO2	94.42%
Cc1cc(C(=O)N2C[C@H](CO)C[C@H](CN3CCOCC3)C2)cnc1C	8.759%
CC(=O)c1cc(CC(=O)NCc2c(F)cccc2F)cs1	-9.682%
O=C(CCNC(=O)c1ccccc1F)NCCNc1cccnc1	5.027%
COc1cc2c(cc1OC)CN(C(C(=O)O)c1c(C)nn(C)c1C)CC2 (configuration not stated)	14.43%
Cc1cccc(OCC(O)CN2CCC(Cn3cccn3)CC2)c1 (configuration not stated)	104.3%
Cc1nnc(CN(C)CC(=O)N2CCCC(C(F)(F)F)C2)n1C (configuration not stated)	-17.87%
Cc1csc(CNc2ccc(-c3nc(C4CC4)no3)cn2)n1	8.683%
COc1ccc(NC(=O)CN2CCS(=O)(=O)CC2)cn1	-4.778%
COc1cccc(-c2noc(-c3ccc(NCC4CC4)nc3)n2)c1OC	-9.972%
Cc1ccc(CN(C(=O)NCc2nnc3n2CCCCC3)C2CC2)o1	2.122%
CCOc1ncccc1CNC(=O)c1csc(Br)c1	-22.46%
CC(C)CNC(=O)[C@H]1CCS(=O)(=O)[C@@H]2CN(c3ncccn3)C[C@H]12	91.22%

Structure (SMILES)	Percent Effect
COC1CCN(C(=O)c2ccccc2NCc2cccnc2)CC1	112.6%
O=C(CCOc1ccccc1F)N1CCC(O)CC1	96.9%
CCc1nc2ccccc2c(=O)n1CC1(O)CCN(CC(=O)OC)CC1	94.95%
CCc1cc(C(=O)NCC2CCN(Cc3ccncc3)CC2)on1	4.058%
CC(c1cccc(-c2nccn2CCc2cn[nH]c2)c1)N(C)C (configuration not stated)	8.832%
CCCc1cc(N2CCC(NCCc3ccc(O)cc3)CC2)nc(C)n1	19.96%
NC(=O)C1CN(C(=O)Nc2ccccc2SC2CCCC2)CCO1 (configuration not stated)	100%
Cc1ccc(C2(O)CCN(C(=O)CCn3c(C)cccc3=O)CC2)nc1	106.7%
Cc1ncc(CNC(C)(C)CO)c2cc(C(=O)c3ccc(Br)cc3)oc12	82.9%
COc1ncccc1CN1C[C@H]2C[C@@H](C(=O)NCC3CC3)N(C)[C@H]2C1.O=C(O)C(F)(F)F.O=C(O)C(F)(F)F.O=C(O)C(F)(F)F	107.4%
COCc1nn(C)c2c1CN(C(=O)c1ccno1)CC2	7.505%
CN1CCN(C2CCN(c3ccnc(-c4ccccc4)n3)CC2)C1=O	9.74%
CS(=O)(=O)N(Cc1ccon1)c1ccc(F)cc1	-1.74%
O=C1CCC(c2nc(C3CCN(C(=O)Cc4cccs4)CC3)no2)N1 (configuration not stated)	131.4%
O=C(c1cc2cccc(F)c2[nH]1)N1C[C@@H](O)[C@H](N2CCCC2)C1	132.3%
CN(C)C[C@@H]1CCC[C@@H]2CN(c3nccc(C(F)(F)F)n3)C[C@@H]21.O=C(O)C(F)(F)F	-9.332%
Cc1nc(NC(=O)c2c(-n3cnnn3)sc3c2CCCC3)sc1C	119.6%
COc1cccc(F)c1-c1nc2c([nH]1)c(C1CC1)nn2C	3.42%
OCc1csc(N2C[C@@H](CN3CCCCCC3)[C@@H](CO)C2)n1	103.7%
O=C(c1ccco1)N1CCC2(CC1)C(=O)NCCN2CC1CC1	0.967%
CNC(=O)c1cccnc1NCCOc1ccc(CC#N)cc1	4.731%
CN(C)CCN(C)C1CCN(C(C(=O)O)c2ccc(F)c(Cl)c2)CC1 (configuration not stated)	97.08%
CCc1nc(C2CCCN2CC(=O)Nc2cc(C)no2)no1 (configuration not stated)	85.76%
CC(C)OCCN1CCN(C(=O)c2cc(-n3cccn3)ccn2)CC1	-9.064%
